Some structures have more than one record in an assay (separate samples or runs), and their calls can disagree. Active and inactive are the calls of the source. The calls were made as follows: active = hit-call score of the fitted dose curve at least 0.9, where 1 is the maximum; inactive = score below 0.9.
These compounds were tested on Collagen III, COL3A1 (gene 1281) (assay: BSK_hDFCGF_CollagenIII: BioMAP Diversity Plus: hDFCGF Assay for Collagen III Biomarker Activity (AID 2283056)). Conditions: primary human foreskin fibroblasts; actives raise or lower the signal.
Experimental: BSK_hDFCGF is a cell-based, multiplexed-readout assay that uses foreskin fibroblast, a human skin primary cell, with measurements taken at 24 hours after chemical dosing in a 96-well plate.BSK_hDFCGF_CollagenIII is an assay component measured in the BSK_hDFCGF assay. It measures Collagen antibody related to regulation of gene expression using ELISA technology.Data from the assay component BSK_hDFCGF_CollagenIII was analyzed into 1 assay endpoint. This assay endpoint, BSK_hDFCGF_CollagenIII, was analyzed with bidirectional fitting relative to DMSO as the negative control and baseline of activity. Using a type of binding reporter, gain or loss-of-signal activity can be used to understand changes in the signaling as they relate to the gene COL3A1. Furthermore, this assay endpoint can be referred to as a primary readout, because this assay has produced multiple assay endpoints where this one serves a signaling function. To generalize the intended target to other relatable targets, this assay endpoint is annotated to the cell adhesion molecules intended target family, where the subfamily is collagen.
The levels of cell surface (or secreted, indicated by the prefix "s") biomarker endpoints were measured by ELISA. Overt cytotoxicity to cells in confluent adherent cultures (all systems other than the BT system) was assessed by measuring total protein levels using sulforhodamine B (SRB) staining in parallel cultures at the time of biomarker measurements, indicated as SRB endpoints. For proliferation assays for adherent cell types, individual cell types are cultured at sub-confluence and relative cell numbers quantified by SRB staining at time points optimized for each system (48 h: 3C and CASM3C systems; 72 h: BT and HDF3CGF systems; 96 h: SAg system). SRB was performed by staining cells with 0.1% SRB after fixation with 10% TCA and reading wells at 560 nm.Viability and proliferation of PBMC (T cells) was quantified by Alamar Blue reduction for the SAg and BT systems. For PBMC viability (referred to as PBMC Cytotoxicity within the assay endpoint names), cells were plated (75,000/well in a 96-well plate) and then chemical samples added for 1 h before addition of activators, SEB and TSST-1 (20 ng/mL final concentration each). Cells were incubated for 90 h. Then, Alamar Blue (20 uL/well) (Invitrogen, Cat DAL1100) was added for 6 h, and the plates were read with a fluorescence microplate reader at 546/580 nm (excitation/emission). For PBMC proliferation, cells were plated and activated as above but incubated for only 16 h prior to addition of Alamar Blue. Plates were read after 6 h.
With `OC(O)(C(F)C(O)(O)C(F)(F)F)C(F)(F)F` the outcome was “inactive”. With `CC[C@H](C)C(=O)O[C@H]1C[C@H](O)C=C2C=C[C@H](C)[C@H](CC[C@@H](O)C[C@@H](O)CC(=O)O)[C@H]21` the outcome was “inactive”. For `COc1cc(C(C)C)c2c(c1)S(=O)(=O)N(COc1cc(=O)n3cccc(OCCN4CCCCC4)c3n1)C2=O`, the outcome was “inactive”. For `CC(C)CCCCCCOC(=O)C1CCCCC1C(=O)OCCCCCCC(C)C` (stereo not given), the outcome was “inactive”. `Cc1cccc(O)c1C` was tested, and the outcome was “inactive”. `Cc1nc(-c2ccccn2)ncc1C(=O)Nn1cc(C)c2cc(F)ccc21` was tested, and the outcome was “inactive”. `C=CCc1cc(S(=O)(=O)c2ccc(O)c(CC=C)c2)ccc1O` was tested, and the AC50 was 6.52 µM (active). For `O=C1CN(N=Cc2ccc([N+](=O)[O-])o2)C(=O)N1`, the outcome was “inactive”. With `FC(F)(F)C(F)(F)C(F)(F)C(F)(F)C(F)(F)C(F)(F)I` the outcome was “inactive” and the AC50 was 30 µM (active). `OC(CCl)CCl` was tested, and the outcome was “inactive”. `NC(N)=O` was tested, and the outcome was “inactive”. `CCCCCCCCCCCCCCCCOS(=O)(=O)O` was tested, and the AC50 was 18.3 µM (active). For `Cc1nccn1-c1ccc(Sc2cccc(C3(C(N)=O)CCOCC3)c2)cc1`, the outcome was “inactive”. For `CCCCCCCCCCCCCCO`, the AC50 was 11 µM (active). For `c1ccc2cc3ccccc3cc2c1`, the outcome was “inactive”. `NCC(F)(F)C(F)(F)C(F)(F)C(F)(F)F` was tested, and the outcome was “inactive”. In the case of `CCCCCCCC/C=C\CCCCCCCC(=O)OC[C@@H](O)[C@H]1OC[C@H](O)[C@H]1O`, the outcome is reported as “inactive”. With `CC1(C)C(=O)N(Cl)C(=O)N1Cl` the outcome was “inactive”. With `O=c1[nH]cnc2c1ncn2[C@H]1CC[C@@H](CO)O1` the outcome was “inactive”. With `NNC(=O)c1ccncc1` the outcome was “inactive”. With `Cc1ncc([C@@H](CCCCCCc2ccc3c(n2)NCCC3)CC(=O)O)cn1` the outcome was “inactive”. For `FC(F)(F)COC(OCC(F)(F)F)OCC(F)(F)F`, the outcome was “inactive”. `CCOC(N)=O` was tested, and the outcome was “inactive”. For `O=C(O)c1cccc(C[C@@H]2COc3ccc(OCc4nc5cc(F)ccc5s4)cc3[C@@H]2O)c1`, the outcome was “inactive”. With `CCn1nc(C)c2c1C(=O)NCC(c1ccc(O)cc1)=N2` the outcome was “inactive”. For `S=P(N1CC1)(N1CC1)N1CC1`, the outcome was “inactive”. In the case of `CCc1ccc(O)c(C(C)(C)C)c1`, the AC50 is reported as 20 µM (active). For `O=C(Cl)C(F)(F)C(F)(F)C(F)(F)C(=O)Cl`, the outcome was “inactive”. `OCCNCCO` was tested, and the outcome was “inactive”. For `C=CN1CCCC1=O`, the outcome was “inactive”. `c1ccc(C(O[C@@H]2CCCN(CCc3ccc4c(c3)OCO4)C2)c2ccccc2)cc1` was tested, and the AC50 was 5.39 µM (active). In the case of `OC[C@H]1O[C@@H]2O[C@H]3[C@H](O)[C@@H](O)[C@@H](O[C@H]4[C@H](O)[C@@H](O)[C@@H](O[C@H]5[C@H](O)[C@@H](O)[C@@H](O[C@H]6[C@H](O)[C@@H](O)[C@@H](O[C@H]7[C@H](O)[C@@H](O)[C@@H](O[C@H]1[C@H](O)[C@H]2O)O[C@@H]7CO)O[C@@H]6CO)O[C@@H]5CO)O[C@@H]4CO)O[C@@H]3CO`, the outcome is reported as “inactive”. For `CCCCCCCCN(C)C`, the outcome was “inactive”. For `OCC(CO)(CO)CO`, the outcome was “inactive”. For `O=C(NO)C1(NS(=O)(=O)c2ccc(Oc3ccc(F)cc3)cc2)CCOCC1`, the outcome was “inactive”. In the case of `C[C@]12C=CC(=O)C=C1CC[C@H]1[C@@H]3C[C@@H](O)[C@](O)(C(=O)CO)[C@@]3(C)C[C@H](O)[C@@]12F`, the outcome is reported as “inactive”. With `Nc1ccn([C@@H]2O[C@H](CO)[C@@H](O)[C@@H]2O)c(=O)n1` the outcome was “inactive”. With `CCCc1ccccc1` the outcome was “inactive”. In the case of `OCc1ccccc1`, the outcome is reported as “inactive”.

Source: PubChem BioAssay (EPA / NIEHS)
